High-throughput results deposited in PubChem by National Center for Advancing Translational Sciences (NCATS).
Sampled rows, rich in hits. Any-hit rate of the full collection: about 3%.
Coupling enz: inhibits coupling enzyme system, counter-screen for aldolase hits; coupling enzyme system counterscreen, AmpLite Red fluorescence; activity change, negative = inhibition, % at 58.2 µM, hits read low; actives 0.67% (n = 290,000); in the data active = activity change below about -30%
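Fluorescence at 525 nm excitation and 598 nm emission measured inhibition of the coupled detection system without aldolase. Compounds (at 57.5 uM final) were preincubated 10 min at room temperature with coupling enzyme reagent before a 20 min substrate/AmpLite Red step.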
Tau fibril FP: inhibitors of human tau fibril formation; K18 P301L tau heparin fibrillization, Alexa594 FP, 6 h; Potency, µM (series often up to 57.7 µM), without a hit: at the top dose activity, negative = inhibition, hits mostly inhibitors; actives 0.39% (n = 280,000); AID 1468; note: potency is the fitted concentration of half-maximal effect; nearly all actives have a fitted effect of over 55% in size
Target sequence (P10636 561-689 P618L limits assumed): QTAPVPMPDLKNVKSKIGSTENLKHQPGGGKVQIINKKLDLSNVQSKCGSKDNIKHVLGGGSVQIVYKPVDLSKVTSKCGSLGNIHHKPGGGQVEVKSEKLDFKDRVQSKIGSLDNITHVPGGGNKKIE
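Read-out: fluorescence polarization of Alexa 594-labeled tau (0.24 uM), 555 nm excitation, 632 nm emission. Mixtures held 15 uM unlabeled K18 P301L, compound and 20 uM heparin, pH 7 acetate buffer, incubated 6 hr at 37 C.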
JMJD2E inh: inhibitors of human JMJD2E histone demethylase | B2RXH2 | JMJD2E catalytic domain, FDH-coupled NADH fluorescence (FDH is formaldehyde dehydrogenase) | Potency, µM (top dose mostly 57.1 µM), for inactives: at the top dose activity change, negative = inhibition, actives largely listed as inhibitors | actives 1.6% (n = 230,000); active = well fitted inhibition curve with a large enough effect, not every such curve was filed as active; inconclusive = small, poorly fitted or top-dose-only effect, or another doubt; inactive = no such curve, though single readings can be large or run the other way;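 note: potency is the fitted concentration of half-maximal effect; 0% = wells with enzyme and -100% = buffer wells without enzyme; nearly all actives have a fitted effect of over 50% in size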
Target sequence (B2RXH2 1-337 limits assumed): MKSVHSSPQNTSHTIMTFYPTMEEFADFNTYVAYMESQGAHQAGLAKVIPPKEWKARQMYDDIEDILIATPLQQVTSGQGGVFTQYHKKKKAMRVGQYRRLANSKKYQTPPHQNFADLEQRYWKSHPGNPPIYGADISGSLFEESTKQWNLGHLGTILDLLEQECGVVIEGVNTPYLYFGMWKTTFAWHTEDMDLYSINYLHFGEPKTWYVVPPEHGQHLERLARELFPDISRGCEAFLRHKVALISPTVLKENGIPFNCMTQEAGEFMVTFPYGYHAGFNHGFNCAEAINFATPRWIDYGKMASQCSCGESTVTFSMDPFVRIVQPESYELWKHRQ
Tau fluor cs: counter-screen for tau fibril formation inhibitors; AID 1463; tau K18 P301L Alexa594 fluorescence, heparin fibrillization; actives 0.93% (n = 280,000); Potency, µM (highest dose often 57.7 µM), for inactives: at the highest dose activity change, negative = decrease; note: potency is the fitted concentration of half-maximal effect; nearly all actives have a fitted effect of over 55% in size
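Human tau K18 P301L (15 uM unlabeled, 0.24 uM Alexa 594-labeled) in 100 mM sodium acetate pH 7 with 20 uM heparin, 6 hr at 37 C. ThT 30 uM added, 1 hr ambient; Alexa 594 FP and total fluorescence read at 555/632 nm.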
Tau fibril ThT: tau fibrillization inhibition (ThT binding); Potency, µM (series often up to 57.4 µM), for inactives: at the highest dose activity, negative = inhibition, usual class: inhibitors; recombinant tau K18 P301L, heparin-induced fibrillization, ThT fluorescence; actives 2.1% (n = 270,000); AID 1460; P10636; note: potency is the fitted concentration of half-maximal effect; nearly all actives have a fitted effect of over 55% in size
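Using a mix of unlabeled (15 uM) and Alexa 594-labeled (0.24 uM) tau K18 P301L, heparin-triggered fibrillization over 6 hr at 37 C was scored by ThT fluorescence.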
An asterisk follows results filed as active; ? = inconclusive; / = no result given; [ ] = remark or other dose. Unless noted, calls come from the whole dose curve; as a rule, active = well fitted curve in the direction sought with a large enough effect; inconclusive = small, poorly fitted or top-dose-only effect, or another doubt; inactive = no such curve, though single readings can be large; an effect the other way counts as inactive or inconclusive. Unless noted, % is set by controls: 0 for no effect and ±100 for the full control effect.

SMILES | Coupling enz | Tau fibril FP | JMJD2E inh | Tau fluor cs | Tau fibril ThT
Cc1ccccc1NS(=O)(=O)c1ccc2[nH]cc(C(=O)N(C)Cc3ccco3)c(=O)c2c1 | -22 | -4% | ? | -11% | -4%
COc1ccc2c(c1)C(=NO)c1cc(OC)ccc1-2 | -2 | 0% | 7% | ? | 0.71µM*
CC(=O)C(C(C)=O)C1(O)C(=O)c2ccccc2C1=O | -30* | ? | -28% | -10% | 2.8µM*
c1coc(-c2nnc(-c3ccco3)nn2)c1 | -44* | / | / | / | /
COc1ccc2c(c1)C(=O)[C@H](OC(=O)N[C@H]1CCCc3ccccc31)[C@@H](c1ccc(OC)c(Br)c1)O2 | 0 | -1% | ? | -2% | 1%
COc1cccc(/C=N/NC(=O)c2cccc3ccccc23)c1 | -1 | / | / | / | /
Cc1ccc(S(=O)(=O)NC(C)(C)CSc2nnc(Nc3ccccc3)s2)cc1 | 0 | 4% | -2% | 18µM*[quencher] | -17%
Brc1ccc(-c2csc(NC3=NCCCCC3)n2)cc1 | 1 | 4% | -5% | -1% | -18%
Cc1ccccc1C1CC(=O)Oc2ccc(O)cc21 (stereo unspecified) | -2 | -11%[126 µM] | / | -23%[126 µM] | ?
COc1cc(/C=c2\s/c(=C(/C#N)C(=O)N3CCCC3)n(-c3ccccc3)c2=O)ccc1O | 0 | 2% | -2% | -7% | ?
CCNc1ccc2noc3c2c1C(=O)c1ccccc1-3 | -5 | 28µM* | -7% | ? | 7.9µM*
COc1cc(/C=C/c2ccc(O)cc2)cc(OC)c1 | -1 | 2% | ? | 16µM*[quencher] | ?
Cc1oc(-c2ccccc2)nc1CSc1nnc(C)n2c1cc1sccc12 | / | ? | / | 4% | -14%
Cc1ccccc1Nc1c(-c2ccccc2O)nc2sccn12 | / | ? | / | 13µM*[quencher] | -13%
COc1cc(OC)c(C2Nc3cccc4cccc(c34)N2)c(OC)c1 | -4 | / | / | / | /
NS(=O)(=O)c1ccc(NN=C2CCN(Cc3ccccc3)CC2)c([N+](=O)[O-])c1 | 0 | 12% | 2% | -27% | 25µM*
CCCSC1=N/C(=C\c2ccsc2)C(=O)S1 | 6 | -8% | -7% | -11% | -13%
Cc1cc(C)c2oc(-c3ccc(C)c(NC(=O)/C=C/c4ccco4)c3)nc2c1 | / | -14% | / | -14% | -20%
CCCCOc1ccc(C(=O)Nc2ccc3c(c2)CCCN3C(=O)c2cccs2)cc1 | / | 7% | / | -15% | ?
N#CC1=C(N)SC(N)=C(C#N)C1c1ccoc1 | -39* | ? | ? | ? | 22µM*
COC(=O)CSc1nc(-c2ccccc2)cc(-c2ccco2)c1C#N | -32* | -19% | 0% | -28% | ?
BrC(=C\c1ccccc1)/C=N/Nc1nc2ccccc2[nH]1 | -12 | -9% | 3% | ? | 25µM*
COc1ccc(Nc2nc(-c3cccs3)cs2)cc1 | 1 | 4% | -8% | ? | ?
C=CC[C@](C)(O)c1ccccc1 | 2 | 4% | -5% | -10% | -8%
CC(C)/C=C1\CC/C(=C\c2ccc(N(C)C)cc2)C1=O | -1 | 19% | 12% | 16% | 2µM*
SMILES | Coupling enz | Tau fibril FP | JMJD2E inh | Tau fluor cs | Tau fibril ThT
Cc1ccc(-c2nc(N)sc2-c2ccc(C)cc2)cc1 | -2 | -14% | ? | 14µM*[quencher] | ?
Clc1ccc(-c2nc3sccn3c2/C=N/OCc2ccc(Cl)c(Cl)c2)cc1 | -3 | -18% | / | -8% | -3%
Cc1ccc(S(=O)(=O)Nc2ccc(O)c3ncccc23)cc1 | -3 | 6% | 25µM* | -12% | -14%
COc1ccc(COC(=O)N/N=C2/C[C@@H](O)[C@@H](O)[C@@H]3[C@H]4C(=O)N(c5ccc(F)cc5F)C(=O)[C@@H]4CC[C@@H]23)cc1 | 0 | -5%[11.6 µM] | / | -10%[11.6 µM] | -7%[11.5 µM]
CCn1c(CSc2nc3ccccc3s2)nnc1SCC(=O)c1ccc(O)c(O)c1 | 1 | -3% | 14µM* | ? | ?
c1ccc(C2Nc3cccc4cccc(c34)N2)cc1 | -11 | / | / | / | /
CCCCN1C(=O)/C(=C/C=C2\N(C)c3ccccc3C2(C)C)SC1=S | -7 | ? | -2% | -11% | 6.3µM*
Cc1ccc(CN(Cc2cc3cc4c(cc3[nH]c2=O)OCCO4)Cc2nnnn2Cc2ccco2)cc1 | -5 | ? | ? | -29% | 35µM*
COc1ccccc1O | 0 | / | / | / | /
CCOC(=O)CNC(=O)O[C@@H]1C(=O)c2cc(Br)ccc2O[C@H]1c1cccc(OC)c1 | 3 | 1% | -1% | -11% | -12%
c1ccc2sc(N3CCOCC3)nc2c1 | 5 | 9% | 8% | 4% | -4%
N#C/C(=N\Nc1ccc(Cl)cc1)C(=O)c1ccccc1 | 6 | 10% | 1% | ? | 14µM*
O=C(O/N=C\c1ccc(N2CCCCC2)c([N+](=O)[O-])c1)c1ccc(Cl)cc1Cl | -1 | -2% | 1% | -25% | 5µM*
CC(C)CSc1ccccc1NC(=O)c1sc2nc(-c3ccncc3)ccc2c1N | / | 3% | / | 3.2µM*[quencher] | -16%
Cc1cc(O)c(-c2cc(O)c(C)cc2O)cc1O | -50* | 14µM* | ? | ? | 7.9µM*
OCCN1CCN(C(=S)c2ccc(Cl)c(Cl)c2)CC1 | -32* | ? | -27% | -22% | 7.9µM*
CC(C)(CNC(=O)c1ccc([N+](=O)[O-])c(Cl)c1)CNC(=O)c1ccc([N+](=O)[O-])c(Cl)c1 | -2 | -2% | 0% | 13µM*[quencher] | ?
COC(=O)c1ccc(/C=C(\C#N)c2nc3ccccc3s2)cc1 | 4 | -4% | -4% | ? | 7.9µM*
O=C(/C=C/Nc1cccc(F)c1)c1ccco1 | 6 | -5% | -24% | -17% | ?
O=C1C(Cl)=C(Nc2ccccc2O)C(=O)N1c1ccccc1 | -5 | ? | ? | ? | 14µM*
O=C(CSc1nnc(CNC(=O)c2cccc(F)c2)n1-c1ccccc1)Nc1ccccc1F | / | -10% | / | -18% | -5%
CC#CCN1c2ccccc2[C@]23C[C@@H](C(=O)OC)N(C(=O)c4cccs4)C2=NC(C(=O)OC)=C(C(=O)OC)[C@H]13 | 0 | 2%[11.6 µM] | 9%[11.4 µM] | -8%[11.6 µM] | -5%[11.5 µM]
CC(=O)N(C)C1=C(N2CCOCC2)C(=O)c2ccccc2C1=O | -56* | -11% | ? | -17% | ?
